Screening data as filed in PubChem.
KB-3-1 tox: KB-3-1 parental cell cytotoxicity; Potency, µM (titrated, usually from 46.1 µM), actives largely listed as cytotoxic; KB-3-1 viability, CellTiter-Glo ATP luminescence, 72 h; AID 1347075; 400,000 tested, 1.4% active; also: nearly all actives have a fitted effect of over 60% in size
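Parental KB-3-1 viability, qHTS format: 72 h compound exposure, 37 °C; CellTiter-Glo; media-only wells and DMSO plates as controls; concentration-effect fits on corrected data.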
HT1080NT lethal: kills 2HG-producing HT-1080-NT fibrosarcoma cells | Potency, µM (highest dose often 46.1 µM), usual class: cytotoxic | HT-1080-NT fibrosarcoma viability, CellTiter-Glo ATP luminescence, 48 h | 360,000 tested, 1.6% active;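 also: NT is the 2HG producing partner of a matched IDH1 knockdown line; nearly all actives have a fitted effect of over 55% in size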
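Viability by CellTiter-Glo luminescence after 48 h compound exposure at 37C of HT-1080-NT cells (750/well, RPMI, 5% FBS). % activity scaled between DMSO wells and medium-only wells, then curve-fitted and categorized by curve class.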
SW480 rereplic: induces DNA re-replication in SW480 colon adenocarcinoma cells; 340,000 tested, 1.8% active; Potency, µM (titrated, usually from 46.1 µM), hits mostly activators; AID 624297; SW480 DNA re-replication, Hoechst DNA content imaging, 48 h; also: nearly all actives have a fitted effect of over 55% in size
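Readout is total intensity of Hoechst-stained nuclei, excited at 405 nm and collected at 500-530 nm. Compound treatment lasted 48 hr at 37 C in 5% CO2 before staining.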
MCF10A rereplic: induces DNA re-replication in MCF 10a normal breast cells | MCF 10A DNA re-replication, Hoechst nuclear intensity, 48 h | Potency, µM (titrated, usually from 46.1 µM), hits mostly activators | 350,000 tested, 2.9% active | AID 624296; also: nearly all actives have a fitted effect of over 50% in size
HT1080 IDH1KD tx: toxicity to HT-1080 IDH1 knockdown cells (counter line); HT-1080 IDH1 knockdown viability, ATP luminescence, 48 h; Potency, µM (highest dose often 46.1 µM), hits mostly cytotoxic; 360,000 tested, 2% active; AID 686971
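IDH1KD HT-1080 cells, 750/well, RPMI + 5% FBS; compound pinned after 2 h settling; 48 h, 37 °C; CellTiter-Glo luminescence; % activity normalised to DMSO and no-cell wells; curves fitted, classed by r2 and efficacy.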
KB-V1 MDR tox: kills drug-selected multidrug resistant KB-V1 cells; 400,000 tested, 3.4% active; AID 1347076; KB-V1 MDR cells viability, CellTiter-Glo, 72 h; Potency, µM (top dose mostly 46.1 µM), hits mostly cytotoxic; also: nearly all actives have a fitted effect of over 60% in size
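KB-V1 MDR subline cells in DMEM (phenol-red free, 10% FBS) exposed to compounds in qHTS concentration series for 72 h at 37 degrees C. Viability read by CellTiter-Glo luminescence; concentration-effect curves fitted after normalization and correction.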
Numbers stand for hits; i = inactive; ? = inconclusive; nt = no result given; [ ] = dose if it differs, or a comment. Compounds with a hit are over-represented: about 8% of the library has one in this group of screens. Calls follow the shape of the dose curve; as a rule, active = well fitted curve in the direction sought with a large enough effect; inconclusive = small, poorly fitted or top-dose-only effect, or another doubt; inactive = no such curve, though single readings can be large; an effect the other way counts as inactive or inconclusive.

SMILES	KB-3-1 tox	HT1080NT lethal	SW480 rereplic	MCF10A rereplic	HT1080 IDH1KD tx	KB-V1 MDR tox
CCOC(=O)N1CCc2c(sc3c2C(=O)NC(c2cc(OC)c(OC)c(OC)c2)N3)C1 (centres undefined)	16µM	nt	nt	nt	nt	i
O=C(CN(c1ccccc1)S(=O)(=O)c1ccccc1[N+](=O)[O-])Nc1cccnc1	i	i	?	i	i	i
CC(=O)c1ccc(N2CCN(C(=O)C3CCN(S(=O)(=O)c4ccc(Br)s4)CC3)CC2)cc1	i	nt	nt	nt	nt	?
Cc1ccccc1NC(=O)CN1C(=O)CSc2ccc(S(=O)(=O)N3CCCCC3)cc21	i	i	i	i	i	i
CCOC(=O)c1sc(NS(=O)(=O)c2ccccc2)nc1C	i	i	i	i	i[9.24 µM]	i
Cn1c(N)c(C(=O)N/N=C/c2ccccc2)sc1=S	i	i	?	23µM	i	i
Cc1ccc(NC(=O)C2CC(=O)N(CCc3ccccc3)C2)c(C)c1 (centres undefined)	i	i	i	i	i	i
CC(C)(C)c1ccc(OCC(=O)Nc2ccc(-c3nc4cccnc4o3)cc2)cc1	i	i	i	16.4µM	i	i
O=C(Nc1ccc(S(=O)(=O)NC2=NCCCCC2)cc1)c1ccccc1Cl	i	i	i	i	i	i
COc1cccc(NC(=O)C2(C)CCN2Cc2ccc(OC(C)C)cc2)c1 (centres undefined)	i	i	nt	nt	i	?
CCOC(=O)[C@]12CCC=C1N(Cc1cccc3ccccc13)C(=O)[C@H](CC(=O)NCCC(C)C)C2	?	?	nt	nt	?	16µM
C=CCNC(=O)NS(=O)(=O)c1ccc(C)cc1	i	i	i[9.22 µM]	i	i	i
Cc1cc(C(=O)CN2c3cccc4cccc(c34)S2(=O)=O)c(C)n1C	?	i[9.24 µM]	3.3µM	3.7µM	15µM	i
CC1(C)N=C(N)N=C(N)N1c1ccc(Oc2ccc(Cl)cc2)c(Cl)c1	0.731µM	2.31µM	i	i	1.3µM	i
COC(=O)c1ccc(-c2ccco2)n1Cc1nc(-c2ccc(OC)c(OC)c2)oc1C	?	i	i	18.4µM	?	i
CCN(CC)c1ccc(/C=N/NC(=O)c2cnccn2)cc1	?	5.2µM	?	2.3µM	3.7µM	i
COC(=O)c1c(NC(=O)c2ccc(C)c(S(=O)(=O)Nc3ccccc3C)c2)sc2c1CCCC2	i	i	i	?	i	23µM
Cc1cc(C)n(-c2cc(C(C)(C)C)nc3c(-c4ccccc4)cnn23)n1	i	?	i	20.6µM	?	?
O=c1[nH]cnc2c1sc1nc(C(F)F)cc(-c3ccccc3)c12	?	i	?	i	i	12µM
CCCc1c(-c2ccccc2)ncn1Cc1ccccc1OC	?	i	nt	nt	?	18µM
CCC(=O)N(C1=C(NC(C)C)C(=O)c2ccccc2C1=O)C(C)C	?	i	i	i	i	?
O=C(COC(=O)c1c(F)cccc1F)NCc1cccs1	i	i	i	i	i	i
CC(C)(C)c1cc(CCC(=O)NNC(=O)c2ccco2)cc(C(C)(C)C)c1O	i	i	i	?	i	i
CCOC(=O)Cc1c(C)nc2c(-c3ccc(Cl)cc3)c(C)nn2c1C	i	i	?	23.1µM	i	?
CC(C)(C)OC(=O)NCc1ccc(CNC(=O)c2[nH]cnc2C(=O)NC2CCN(C(=O)OC(C)(C)C)CC2)cc1	?	i	i	18µM	i	i
COc1ccc(S(=O)(=O)N2CCc3ccccc32)cc1C(=O)Nc1ccc(C(N)=O)cc1	?	?	i	23µM	?	i
O=C(Nc1cccc(C(F)(F)F)c1)C1CCCN1S(=O)(=O)c1cccc2nsnc12 (centres undefined)	?	nt	nt	nt	nt	7.31µM
O=C(/C=C/c1ccc(Cl)cc1)N1CCN(c2ccc([N+](=O)[O-])c(N3CCOCC3)c2)CC1	?	i	i	i	i	2.3µM
O=C(/C=C/c1ccccc1)CCN1CCCCC1	?	?	2.9µM	6.5µM	?	26µM
CC(=O)Nc1ccc(S(=O)(=O)NC2(C(F)(F)F)C(=O)Nc3c2c(=O)n(C)c(=O)n3C)cc1 (centres undefined)	i	i[9.24 µM]	i	i	i	i
